Screens deposited in PubChem by National Center for Advancing Translational Sciences (NCATS).
In the library only some 1.7% were active in any assay of this set; here they are far more common.
GLP1R cytotox = qHTS of GLP-1 Receptor Inverse Agonists: Cytotox Screen; HEK293 cAMP-luciferase reporter cells, luminescence, 24 h; 410,000 compounds, 0.13% hits; Potency, µM (titrated, usually from 38.3 µM), most hits filed as inhibitors; AID 624418, 2012;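 further: loss of luciferase light is scored as toxicity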
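Quantitative HTS format, 1536 wells, 200 cells/uL seeded. Compounds: 23 nL, 24 h, 37 °C. Detection: luciferase reagent, luminescence at 12 min RT; decreased signal taken as cytotoxic.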
GLP-1R agonist = qHTS of GLP-1 Receptor Agonists; Glucagon-like peptide 1 receptor (Homo sapiens), P43220; HEK293 GLP-1R CRE-luciferase, luminescence, 4-6 h; cells express a hypersensitive GLP-1R form; Potency, µM (series often up to 45.6 µM), hits mostly activators; 380,000 compounds, 0.007% hits; AID 624172, 2012
PTHR1 agonist = qHTS for PTHR1 Agonists: Primary Screen. AID 743266, 2014. HEK293 GP2 PTHR1 cells, GloSensor cAMP luminescence, 1 h. Parathyroid hormone/parathyroid hormone-related peptide receptor (Homo sapiens), Q03431. Potency, µM (series often up to 115 µM), hits mostly activators. 410,000 compounds, 0.075% hits; further: nearly all actives have a fitted effect of over 55% in size
Target sequence (Q03431 whole entry, looked up): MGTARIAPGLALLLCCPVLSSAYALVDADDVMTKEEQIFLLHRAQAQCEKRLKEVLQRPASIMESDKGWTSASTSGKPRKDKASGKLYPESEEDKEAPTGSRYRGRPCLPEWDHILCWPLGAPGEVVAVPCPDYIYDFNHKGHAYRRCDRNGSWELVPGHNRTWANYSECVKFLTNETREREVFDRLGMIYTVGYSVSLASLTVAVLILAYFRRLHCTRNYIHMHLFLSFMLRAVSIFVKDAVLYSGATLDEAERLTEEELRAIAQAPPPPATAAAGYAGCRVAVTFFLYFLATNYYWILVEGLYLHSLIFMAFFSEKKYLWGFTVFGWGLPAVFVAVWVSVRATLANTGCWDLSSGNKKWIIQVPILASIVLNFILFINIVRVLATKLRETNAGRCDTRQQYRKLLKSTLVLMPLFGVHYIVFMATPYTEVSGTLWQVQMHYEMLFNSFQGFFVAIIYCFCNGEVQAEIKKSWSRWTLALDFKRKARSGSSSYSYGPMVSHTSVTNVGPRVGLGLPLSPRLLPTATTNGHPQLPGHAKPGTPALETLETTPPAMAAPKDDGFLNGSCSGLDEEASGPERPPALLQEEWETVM
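HEK-293-derived GP2 cells expressing PTHR1 and a GloSensor cAMP reporter, 3,000/well, plated overnight, given luciferin plus IBMX (each 0.5 mM as added) for 1 h at 37 °C, then compound for 1 h at 37 °C. Luminescence was read after 15 min at room temperature.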
GLP-1R inv ag = qHTS of GLP-1 Receptor Inverse Agonists (Inhibition Mode). 410,000 compounds, 1.6% hits. Glucagon-like peptide 1 receptor (Homo sapiens), P43220. AID 624417, 2012. HEK293 GLP-1R CRE-luciferase, luminescence, 24 h; GLP-1R form is constitutively active. Potency, µM (titrated, usually from 38.3 µM), most hits filed as inhibitors; further: nearly all actives have a fitted effect of over 55% in size
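HEK293 cells stably co-expressing constitutively active GLP-1R and a cAMP-responsive luciferase reporter were seeded in DMEM with 10% Nu serum, given compounds after 12 h, and incubated 24 h at 37 deg C. Luminescence was then read.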
Numbers stand for hits; 0 = inactive; ? = inconclusive; - = no result given; [ ] = dose if it differs, or a comment. The call rests on the fitted dose curve; in most records, active means well fitted curve in the direction sought with a large enough effect; inconclusive means small, poorly fitted or top-dose-only effect, or another doubt; inactive means no such curve, though single readings can be large; an effect the other way counts as inactive or inconclusive.

SMILES	GLP1R cytotox	GLP-1R agonist	PTHR1 agonist	GLP-1R inv ag
Cc1ccc(NC(=O)CN(C)C(=O)Cc2ccc(Cl)cc2Cl)cc1	0	0	0	?
C/C(=C\C(=O)c1ccc(Br)cc1)NNC(=O)c1ccc(O)cc1	?	0	0	4.5µM
O=C1c2ccccc2C2(c3cc(C(F)(F)F)cc(C(F)(F)F)c3)NCCN12 (configuration not stated)	0	0	0	10µM
COc1ccc(Cl)cc1NC(=O)CN1c2ccccc2S(=O)(=O)c2ccccc21	0	-	0	?
COc1cccc(/C=N/NC(=S)NC2CC3CC2C2C=CCC32)c1O (configuration not stated)	?	0	0	0
COC(=O)c1cccc(C23CC4(C2)[C@H](CN(C)[C@@H]4c2ccccc2)C3c2ccc(C(F)(F)F)cc2)c1 (some centres not stated)	0	0	0	0
Cc1ccc(CNC(=O)CNC(=S)N(Cc2ccccc2)Cc2ccccc2F)cc1	0	0	0	10µM
COc1ccc(NC(=O)CCC(=O)c2cccs2)cc1S(=O)(=O)Nc1ccc(Cl)cc1	?	0	0	?
O=C(c1ccccc1)N(Cc1ccccc1)Cc1ccccc1	0	0	0	?
COc1ccc(C(=O)C2CN(c3ccccc3)CC2c2ccc(Cl)cc2)cc1 (configuration not stated)	0	0	0	0
CN1C[C@H]2c3ccccc3Oc3ccc(Cl)cc3[C@@H]2C1	-	0	-	-
Cc1ccc(NC2=C(N3CCOCC3)C(=O)c3ccccc3C2=O)cc1	10µM	0	0	0
CN(C)CCCN(C(=O)CCc1ccccc1)c1nc2ccc(Cl)cc2s1	?	0	0	3.5µM
Cc1ccc(CN(Cc2ccco2)C(=O)c2ccc(Cl)cc2Cl)cc1	0	-	0	12.6µM
CCOC(=O)C1CCN(C(=O)COC(=O)/C=C/c2ccc([N+](=O)[O-])cc2)CC1	0	0	0	0
CC(C)(C)OC(=O)N(Cc1ccccc1)Cc1ccc(OCc2cccc(NC(=O)C3CC3)c2)cc1	0	0	0	0
N=C1N(c2ccccc2)C(=S)C(=Nc2ccccc2)N1c1ccccc1	0	0	0	13µM
C[C@@H]1CN([C@@H](C)CO)C(=O)c2cc(NC(=O)c3ccccc3)ccc2O[C@@H](C)CCCCO[C@@H]1CN(C)Cc1ccc(C(F)(F)F)cc1	0	0	0	11.2µM
Cc1cccc(NCC(=O)N/N=C\c2c[nH]c3ccccc23)c1	?	0	0	10µM
COc1cc(CN2CC(=O)N(c3ccc(C)c(Cl)c3)C2=S)cc(OC)c1OC	0	0	0	8.91µM
Cn1c(=O)c(NC2CCCCC2)c2c3c(cccc31)C(=O)c1ccccc1-2	0	0	0	10µM
Cc1cc(C(F)(F)F)n2[nH]c(=O)c(N=Nc3ccccc3)c2n1	?	0	18µM	0
COC(=O)c1cn(C(=O)c2ccc(C)cc2C)c2ccccc12	0	0	0	5µM
COC(=O)c1c(C(=O)OC)c2c(-c3ccccc3)cc3cccc1n32	0	0	0	8.91µM
Cc1sc2nc(CN3CCCCC3)nc(Cl)c2c1C	0[1.53 µM]	0	0	0
SMILES	GLP1R cytotox	GLP-1R agonist	PTHR1 agonist	GLP-1R inv ag
Cc1ccc(SCC(=O)NC2CC3CCC(C2)N3C)cc1 (configuration not stated)	0	0	0	0
CCC(C)NC(=O)CCCN1C(=O)CCn2nc(-c3cccn3C)cc21 (configuration not stated)	0	-	0	0
COc1ccc(CCN2C(=O)N(c3ccc(F)cc3)C(=O)C2CC(=O)Nc2ccccc2)cc1 (configuration not stated)	0	-	0	0
C=CCn1c(NCc2cc(Cl)ccc2O)nc2ccccc21	0	0	0	11.2µM
CN(C)Cc1cc(C(C)(C)C)c(O)c(C(C)(C)C)c1	0	0	0	0
CC1Cc2ccccc2N1C(=S)NC(=O)c1ccc(Cl)cc1Cl (configuration not stated)	?	0	0	10µM
O=C1CN(CC(=O)Nc2cccc(Cl)c2Cl)c2ccccc2N1	0	0	0	10µM
CCS(=O)(=O)N1CCc2cc(C(=O)Nc3ccc(OC)cc3OC)ccc21	0	-	0	0
NS(=O)(=O)c1ccc(NC(=O)CSc2nc(Nc3ccccc3)nc(N3CCOCC3)n2)cc1	0	0	0	?
C/C(=N\Nc1nc(N2CCCCC2)nc(N2CCOCC2)n1)c1ccccc1O	0	0	0	2.51µM
CCC(C)(C)NC(=O)CSc1nc(Cc2ccccc2)nc2ccccc12	0	0	0	4.5µM
Cc1ccccc1C(=O)Nc1ccnn1C1CCN(Cc2c(C)n(C)c3ccccc23)CC1	0	0	0	11µM
CC(=O)c1cccc(NC(=O)NCCc2ccc(Cl)cc2)c1	0	0	0	?
C=CCc1cc(OC)ccc1OCCOCCN1CCc2ccccc2C1	0	0	0	10µM
CC(C)(C)Cc1c(-c2ccc(F)cc2)nc2ccc(Cl)cn12	?	0	0	5.62µM
COc1ccc(NC(=O)C2(C)Cc3c(-c4ccc(NC(C)=O)cc4)ccnc3O2)cn1 (configuration not stated)	0	0	0	0
COC(=O)c1cccc(NC(=O)/C=C/c2ccc3c(c2)OCO3)c1	0	0	0	3.5µM
CCCCN1CC(c2nc3ccccc3n2CCCCOc2cc(C)cc(C)c2)CC1=O (configuration not stated)	0	-	0	10µM
COCCn1c(C)cc(/C=C(\C#N)C(=O)OC(C)C(=O)Nc2ccc(NC(C)=O)cc2)c1C (configuration not stated)	0	0	0	0
CCOc1cc(CNC2CCCC2)cc(Cl)c1OCc1ccc(F)cc1	0	0	0	?
Cc1cc(NC(=O)CSc2nc(-c3ccc(Cl)cc3)cs2)no1	0	0	0	0
O=C(CC1C(=O)NCCN1C(=O)Nc1ccc(Cl)cc1)Nc1ccc(F)cc1 (configuration not stated)	0	0	0	11.2µM
OC[C@@H]1CN(Cc2cccs2)C[C@H](n2cnc3c(NCc4ccc(F)cc4)ncnc32)O1	0	0	0	0
O=C(c1cccs1)c1cn(CCOc2ccc(F)cc2)c2ccccc12	0	-	0	11.2µM
CC(C)(C)OC(=O)N1CCC[C@H]1c1nnc(SCc2ccccc2Cl)o1	0	0	0	?
SMILES	GLP1R cytotox	GLP-1R agonist	PTHR1 agonist	GLP-1R inv ag
COC(=O)c1cc(OC)c(OC)cc1NC(=S)N1CCN(c2ccccc2)CC1	0	0	0	0
Cn1cncc1C#Cc1c(C=O)[nH]c2ccccc12	0	0	0	?
CCc1nc(NC(C)(C)C)c2cnn(-c3ccccc3)c2n1	0	0	0	2µM
COc1ccc(NC(=O)COC(=O)c2cnccn2)cc1Cl	0	0	0	0
CCCn1cnc2c(SCc3ccccc3)nc(N)nc21	0	?	0	0
O=C(CSc1nc(-c2ccc(Cl)cc2)cs1)Nc1cccc([N+](=O)[O-])c1	0	0	0	10µM
CC(=O)SCC(CC(=O)c1ccc(C)cc1)C(=O)O (configuration not stated)	-	0	-	-
